Sampled rows, rich in hits. Any-hit rate of the full collection: about 12%.
HP1b binding inh: HP1-beta chromodomain-methylated histone interaction inhibition | Potency, µM (top dose mostly 114 µM), most hits filed as inhibitors | AID 540317 | P83916 | hit rate 0.56% among 390,000 | AlphaScreen HP1-beta / biotin-H3K9me3 peptide binding; note: nearly all actives have a fitted effect of over 70% in size
Target sequence (P83916 whole entry, looked up): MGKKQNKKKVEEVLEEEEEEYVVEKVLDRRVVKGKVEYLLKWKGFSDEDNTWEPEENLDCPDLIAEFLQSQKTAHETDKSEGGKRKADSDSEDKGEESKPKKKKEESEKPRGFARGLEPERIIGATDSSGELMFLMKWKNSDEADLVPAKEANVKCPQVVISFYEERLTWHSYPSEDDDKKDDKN
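AlphaScreen: HP1-beta (50 nM) preformed 30 min with biotin-H3(1-18)K9me3 peptide (50 nM) in PBS pH 7.4, 0.01% Tween-20. Compound added for 30 min at RT, then streptavidin donor/nickel chelate acceptor beads (10 ug/mL) for 30 min.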
JMJD2A Tudor: blocks the human JMJD2A Tudor domain; O75164; AlphaScreen JMJD2A-Tudor / H3K4me3 peptide binding; Potency, µM (doses to about 114 µM), actives largely listed as inhibitors; hit rate 4.4% among 390,000; note: nearly all actives have a fitted effect of over 50% in size
BAZ2B block: inhibitors of human BAZ2B bromodomain. Q9UIF8. AlphaScreen BAZ2B-H3K14Ac peptide displacement. Potency, µM (doses to about 114 µM), usual class: inhibitors. hit rate 4.4% among 360,000. AID 504333; note: nearly all actives have a fitted effect of over 60% in size
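BAZ2B (50 nM) with biotin-H3(5-23)K14Ac peptide (50 nM) in PBS pH 7.4, 0.01% Tween-20, preformed 30 min, then compound 30 min at room temperature; top concentration 110uM. AlphaScreen streptavidin donor/nickel chelate acceptor beads (10 ug/mL final), 20 min dark, signal read.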
Sfp inh: inhibitors of Bacillus subtilis Sfp phosphopantetheinyl transferase | Biochemical Sfp PPTase activity, qHTS | Potency, µM, hits mostly inhibitors | hit rate 3.5% among 310,000 | Q9F4F7;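 note: the enzyme is Sfp with the accession as filed and its product quenches rhodamine fluorescence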
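Reaction rates are the 30-min fluorescence difference (ex 525, em 598 nm) in wells containing 15 nM Sfp, 5 uM rhodamine-CoA and 12.5 uM BHQ-2-YbbR at pH 7.6 with 10 mM MgCl2.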
G9a inh: inhibitors of human histone lysine methyltransferase G9a. G9a H3K9 monomethylation, AlphaScreen, 2 h. Potency, µM (highest dose often 102 µM), hits mostly inhibitors. Q96KQ7. hit rate 8.8% among 350,000; note: nearly all actives have a fitted effect of over 75% in size
Target sequence (Q96KQ7 913-1193 limits assumed): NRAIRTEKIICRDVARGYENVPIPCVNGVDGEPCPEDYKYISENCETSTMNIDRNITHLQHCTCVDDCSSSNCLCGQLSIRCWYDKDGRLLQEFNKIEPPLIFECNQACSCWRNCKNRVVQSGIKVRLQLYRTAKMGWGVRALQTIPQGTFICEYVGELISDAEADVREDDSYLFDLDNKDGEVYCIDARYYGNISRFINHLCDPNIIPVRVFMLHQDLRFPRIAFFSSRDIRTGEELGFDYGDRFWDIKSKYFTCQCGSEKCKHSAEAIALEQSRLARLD
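Signal arises when biotinylated H3K9 peptide, once monomethylated, bridges streptavidin donor and antibody-captured acceptor beads. Enzyme at 20 nM was preincubated 15 min with test compounds; peptide 500 nM and SAM 20 uM then reacted for 2 h.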
Numbers stand for hits; – = inactive; ? = inconclusive; · = not tested or not shown; [ ] = remark or other dose. Calls come from the whole dose curve; as a rule, active = well fitted curve in the direction sought with a large enough effect; inconclusive = small, poorly fitted or top-dose-only effect, or another doubt; inactive = no such curve, though single readings can be large; an effect the other way counts as inactive or inconclusive.

SMILES | HP1b binding inh | JMJD2A Tudor | BAZ2B block | Sfp inh | G9a inh
Cc1nc(NN)c2c3c(sc2n1)COC(C)(C)C3 | – | – | – | 56µM | –[2.33 µM]
N#Cc1c(/N=C/c2ccc(-c3ccccc3C(=O)O)o2)sc2c1CCCC2 | – | 79.4µM | 44.7µM | – | 31.6µM
Cc1ccc(-n2nnnc2C(Cl)(Cl)c2nnnn2-c2ccc(C)cc2)cc1 | ? | – | ? | 3.2µM | ?
Cc1ccc2c(c1)c1nnc(SCC(=O)Nc3ccccc3C(F)(F)F)nc1n2CC(=O)O | – | – | – | – | –
COC(=O)c1cc(=O)n(CCc2ccc(OC)c(OC)c2)c(=Nc2ccc(F)c(Cl)c2)s1 | – | ? | ? | ? | 25µM
O=C(Nc1cc([N+](=O)[O-])ccc1O)c1cccc([N+](=O)[O-])c1 | – | – | – | – | –
CC(C)C(NC(=O)OCc1ccccc1)C(=O)OCC(=O)NCc1ccco1 (configuration not stated) | – | 56.2µM | 50.1µM | 56.2µM | –
N#CC1=C2SCN(Cc3ccco3)CN2C(=O)CC1c1ccccc1F (configuration not stated) | 45µM | 5µM | 56µM | 2µM | 0.28µM
COc1ccc(CCn2c(=S)[nH]c3ccc(N4CCOCC4)cc3c2=O)cc1OC | – | – | – | – | 17.8µM
COc1cccc(C(=O)N2CCN(C3CCN(Cc4ccccc4)CC3)CC2)c1 | · | · | 28µM | ? | 8.9µM
Brc1c(CSc2nncn2-c2ccccc2)nc2ncccn12 | – | – | – | – | 56.2µM
Nc1nc(=S)c2ncn([C@H]3O[C@@H](CO)[C@@H](O)[C@@H]3O)c2[nH]1 | · | · | · | 11µM | ?
Cc1ccc(C(=O)NCc2n[nH]c(=S)n2-c2ccccc2)cc1[N+](=O)[O-] | – | 14µM | – | – | 10µM
Cn1ccnc1C(=O)c1ccc(Cl)c(S(=O)(=O)N2CCOCC2)c1 | – | – | – | – | –
CC(Sc1cccc[n+]1[O-])C(=O)Nc1cccc([N+](=O)[O-])c1 (configuration not stated) | – | – | · | – | ?
CC1(C)CC(=O)C2=C(C1)NC1=C(C(=O)c3ccccc31)C2c1ccc(O)cc1 (configuration not stated) | – | – | 39.8µM | – | 25.1µM
O=C(CC(NC(=O)c1ccccc1)c1ccccc1)NCc1ccccc1 (configuration not stated) | – | – | · | · | ·
Cc1cccc2nc(CSc3nncn3-c3ccccc3)cn12 | – | – | – | – | 39.8µM
CCC(C)(C)NC(=O)CN(C(=O)c1csnn1)c1cccc2c1CCCC2 | – | – | – | – | –
CC(C)Nc1nc2c(c(=O)n(C)c(=O)n2C)n1C | – | – | – | – | –
CC(C)(C)OC(=O)NCc1nc(N)n[nH]1 | – | – | – | – | –
CCOCCCNC(=S)N(Cc1ccccc1)Cc1nc2ccccc2c(=O)[nH]1 | – | – | – | ? | 10µM
COc1ccc(OC)c2c(=O)cc(C(=O)O)[nH]c12 | – | 79µM | ? | – | 25µM
O=[N+]([O-])c1ccccc1NC(=S)N/N=C/c1ccc(O)c(O)c1 | 8.9µM | ? | 10µM | – | ·
O=C(Nc1nc(=S)ss1)c1c(F)cccc1F | – | – | – | 22µM | 18µM
SMILES | HP1b binding inh | JMJD2A Tudor | BAZ2B block | Sfp inh | G9a inh
O=C(Nc1cccs1)NC1CCCC1 | – | – | – | – | 32µM
Cc1ccc(-n2cccc2/C=C2/C(=N)N3C(=NC2=O)SN=C3S(C)(=O)=O)cc1 | – | 16µM | 45µM | – | 40µM
Cc1cc(C)c(NC(=O)c2sc3nc4c(cc3c2N)C(=O)CC(C)(C)C4)c(C)c1 | – | – | ? | – | 44.7µM
CC(=O)c1cccc(NC(=O)C(C)n2c(=O)cc(-c3ccccc3)c3c(C)nn(C)c32)c1 (configuration not stated) | – | – | – | · | –
COC(=O)c1c(NC(=O)C2COc3ccccc3O2)sc2c1CCN(Cc1ccccc1)C2 (configuration not stated) | – | ? | – | – | 79.4µM
Cc1ccc(NC(=O)CS(=O)CC(=O)N(CC(=O)NC2CCCC2)c2ccc3c(c2)OCCO3)cc1 (configuration not stated) | – | – | – | – | –
O=C(CSc1nc(C2CC2)n(-c2ccccc2)n1)NCc1ccco1 | – | – | – | · | –[12.7 µM]
CCn1c(C2CC(=O)N(c3cc(C)cc(C)c3)C2)nc2ccccc21 (configuration not stated) | – | – | – | – | –
Nc1ccc2nc(-c3ccc(-c4nc5ccc(N)cc5[nH]4)cc3)[nH]c2c1 | – | – | ? | – | –
Cc1c2cnn(CC(=O)Nc3cccc(C(F)(F)F)c3)c(=O)c2c(C)n1Cc1ccccc1F | – | – | – | – | –
O=C(Cc1ccc(F)cc1)N/N=C/c1ccccn1 | – | – | ? | 56µM | 4µM
